In all, about 30,000 compounds went through this assay and about 190 (0.63%) were called active. No stated cut-off is given here; in the data, active means viability loss activity score above about 50%; inconclusive means no clear call, values can overlap the other calls; inactive means below about 35%. Many of the other results were omitted from the sample, so actives are more common in it than they were.

The assay in a line: BJeLR cell viability loss, primary screen, luminescence, CellTiterGlo ATP (AID 2275).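 Further: higher score means fewer live cells and less ATP luminescence.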 Particulars: BJeLR fibroblasts viability, 48 h, active compounds read high, concentration not given here; HRASV12, hTERT and SV40 LT/ST transformed unless noted. In general terms: Cellular ATP, detected with luciferase, serves as a proxy for viable cell number.
Regarding `c1ccc2c(c1)[I+]c1ccccc1-2`, the viability loss activity score was 73.2% (active).

Turning to `CN1CC=C(c2noc(CCC(=O)Nc3ccc(F)cc3F)n2)CC1`, the viability loss activity score is 2.02% (inactive).

For `Fc1ccc(CNC2=NCCS2)cc1`, the viability loss activity score is 2.3% (inactive).

Regarding `COC1=C[C@@H]2[C@@H]3Cc4ccc(OC)c(O)c4[C@]2(CCN3C)CC1=O`, the viability loss activity score is 1.23% [setting not given] (inactive).

As for `CN[C@@H]1C[C@H]2O[C@@](C)([C@@H]1OC)n1c3ccccc3c3c4c(c5c6ccccc6n2c5c31)C(=O)NC4`, the viability loss activity score is 127% (active).

In the case of `CNC(=O)N(C)c1nnc(C(C)(C)C)s1`, the viability loss activity score is -2.35% [setting not given] (inactive).

In the case of `CC(C)[C@@]1(NC(=O)[C@@H]2CC3c4cccc5[nH]cc(c45)C[C@H]3N(C)C2)O[C@@]2(O)[C@@H]3CCCN3C(=O)[C@H](Cc3ccccc3)N2C1=O` (stereo not given in full), the viability loss activity score is -5.08% (inactive).

With `CC(C)(c1ccccc1)c1ccc(O)cc1`, the viability loss activity score was 0.81% (inactive).

Regarding `Fc1cccc(NC2=NCCS2)c1`, the viability loss activity score was 7.57% (inactive).

Take `CCOC(=O)[C@@H]1[C@@H]2NC(=O)N[C@@]1(C)Oc1ccccc12`: the viability loss activity score was -1.85% [setting not given] (inactive).

Regarding `CC(=O)Nc1nc(C)c(Oc2ccccc2)c(OC(=O)N(C)C)n1`, the viability loss activity score was -1.11% (inactive).

Regarding `CC1N=C(c2ccccc2)c2ccccc2N(CCCOc2ccc(F)cc2)C1=O` (stereo not given), the viability loss activity score was -3.72% (inactive).

Turning to `O=C(O)C1C2CCC(O2)C1C(=O)N1CCN(C/C=C/c2ccccc2)CC1` (stereo not given), the viability loss activity score is 8.76% (inactive).

`Cc1ccc(CSc2nnc(OC(=O)N(C)C)n2-c2cccc(Cl)c2)cc1`: the viability loss activity score was 5.26% (inactive).

In the case of `CCN(CC)C(=O)c1ccc(N(Cc2ccccc2Cl)S(C)(=O)=O)cc1`, the viability loss activity score was 5.52% (inactive).

With `CN1C2C=C(N(C(=O)c3ccc(Cl)cc3)c3ccccc3)CC1CC2` (stereo not given), the viability loss activity score was 0.717% (inactive).

`C[C@H]1O[C@@H](O[C@H]2CC[C@]3(CO)C4CC[C@]5(C)[C@@H](C6=CC(=O)OC6)CC[C@]5(O)[C@@H]4CC[C@H]3C2)[C@H](O)[C@H](O)[C@@H]1O[C@@H]1O[C@H](CO)[C@@H](O)[C@H](O)[C@H]1O` (stereo not given in full): the viability loss activity score is 109% (active).

For the compound `CCCCCCCCCCCCCC(=O)O[C@@H]1[C@@H](C)[C@@]2(O)[C@@H](C=C(CO)C[C@]3(O)C(=O)C(C)=C[C@@H]23)[C@@H]2C(C)(C)[C@]12OC(C)=O`, the viability loss activity score was 4.17% (inactive).

With `C[C@H]1CCC/C=C/C2C[C@H](O)C[C@H]2[C@H](O)/C=C\C(=O)O1` (stereo not given in full), the viability loss activity score was 74.4% (active).

`CC(C)c1ccc2c(c1O)CC[C@H]1C3=C(CC[C@]21C)C(=O)OC3`: the viability loss activity score is 4.52% (inactive).

The values are drawn from PubChem BioAssay AID2275 (Broad Institute, 2010).
